# Reference: PubChem BioAssay (NCATS)
# Inconclusive results are not listed. Unmarked numbers belong to inactive results. Activity calls are given as the source filed them. Calls follow the shape of the dose curve; as a rule, active = well fitted curve in the direction sought with a large enough effect in the repeat runs; inconclusive = weak or mixed curves; inactive = no such curve, though single readings can be large; an effect the other way counts as inactive or inconclusive.
# Target: Cytochrome P450 2D6 (Homo sapiens) (UniProt P10635)
# Assay: Cytochrome P450 family 2 subfamily D member 6 (CYP2D6) small molecule antagonists: luciferase biochemical (cell-free) qHTS assay (AID 1645840); also: nearly all actives have a fitted effect of over 55% in size; as to activity change, negative = inhibition: % is scaled to controls: 0 for no effect and ±100 for the full control effect
# Conditions: P450-Glo CYP2D6 enzyme, luciferin luminescence, 1 h; series mostly up to 57.4 µM; activity change, negative = inhibition: at the top concentration
# In short: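 P450-Glo CYP2D6 system: proluciferin substrate converted by enzyme to luciferin, read by luminescence proportional to activity. Enzyme-substrate mix with compound 10 min at room temperature, then NADPH regeneration 1 h before detection reagent.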
# Potency is read from the fitted curve at half-maximal effect.
# Sequence of Cytochrome P450 2D6 (Homo sapiens) (P10635 whole entry, looked up): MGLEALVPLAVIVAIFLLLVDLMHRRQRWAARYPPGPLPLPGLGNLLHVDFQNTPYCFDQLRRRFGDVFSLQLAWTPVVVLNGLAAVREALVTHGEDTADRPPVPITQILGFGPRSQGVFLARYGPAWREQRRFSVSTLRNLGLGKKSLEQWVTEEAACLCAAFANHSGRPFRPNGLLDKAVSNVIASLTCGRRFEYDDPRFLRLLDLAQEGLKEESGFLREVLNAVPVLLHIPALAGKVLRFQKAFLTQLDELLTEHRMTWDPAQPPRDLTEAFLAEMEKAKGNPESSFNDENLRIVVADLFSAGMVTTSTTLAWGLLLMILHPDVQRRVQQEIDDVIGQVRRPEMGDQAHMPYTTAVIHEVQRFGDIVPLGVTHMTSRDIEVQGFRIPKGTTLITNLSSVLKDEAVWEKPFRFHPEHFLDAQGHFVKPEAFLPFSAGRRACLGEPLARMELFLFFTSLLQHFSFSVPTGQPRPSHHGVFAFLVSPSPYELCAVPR
Compound,"activity change, negative = inhibition",Potency
C=CCNCCCCCC[N+](C)(C)C,3.76%,
CCC(C)Nc1cc(C(=O)NC2CC3CCC(C2)N3c2ccc(C(=O)C3CC3)cn2)c(C)cc1C(N)=O (stereo not drawn),-9.78%,
O=C(CC1N=C2c3ccccc3N=C(SCc3ccc(Cl)cc3)N2C1=O)NCCc1ccccc1 (stereo not drawn),,2.13 µM (active)
CC1(C#N)CCN(c2c(C(=O)N3CCN(S(C)(=O)=O)CC3)cnc3cc(F)c(F)cc23)CC1,3.35%,
Cc1nc2c3ccccc3nc(NNC(=O)CCC(=O)N3CCN(c4ccccc4F)CC3)n2n1,-0.728%,
COc1cc(C(=O)NC(c2ccc(Cl)cc2)c2cc(Cl)c3cccnc3c2O)cc(OC)c1OC (stereo not drawn),7.14%,
Cc1ccc(Nc2nc3nonc3nc2Nc2cccc(C(F)(F)F)c2)cc1Cl,,9.52 µM (active)
c1ccc(Cn2c(-c3ccc(OC[C@H](C4CCNCC4)n4c(-c5ccccc5)nc5ccccc54)cc3)nc3ccccc32)cc1,,12 µM (active)
CCCCC1CCC(CCCC(C)CCC(=O)O)CC1 (stereo not drawn),6.09%,

# Target: Cytochrome P450 3A4 (Homo sapiens) (UniProt P08684)
# Assay: Cytochrome P450 family 3 subfamily A member 4 (CYP3A4) small molecule antagonists: luciferase qHTS assay (AID 1645841); also: nearly all actives have a fitted effect of over 45% in size
# Conditions: P450-Glo CYP3A4 enzyme assay, luciferin luminescence; series mostly up to 57.4 µM; activity change, negative = inhibition: at the top concentration
# In short: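 P450-Glo CYP3A4 enzyme with proluciferin substrate was preincubated with DMSO-dissolved compounds for 10 min at room temperature. NADPH regeneration solution started a 1 h reaction. Detection reagent stopped it, and luminescence was read after 20 min.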
# Sequence of Cytochrome P450 3A4 (Homo sapiens) (P08684 whole entry, looked up): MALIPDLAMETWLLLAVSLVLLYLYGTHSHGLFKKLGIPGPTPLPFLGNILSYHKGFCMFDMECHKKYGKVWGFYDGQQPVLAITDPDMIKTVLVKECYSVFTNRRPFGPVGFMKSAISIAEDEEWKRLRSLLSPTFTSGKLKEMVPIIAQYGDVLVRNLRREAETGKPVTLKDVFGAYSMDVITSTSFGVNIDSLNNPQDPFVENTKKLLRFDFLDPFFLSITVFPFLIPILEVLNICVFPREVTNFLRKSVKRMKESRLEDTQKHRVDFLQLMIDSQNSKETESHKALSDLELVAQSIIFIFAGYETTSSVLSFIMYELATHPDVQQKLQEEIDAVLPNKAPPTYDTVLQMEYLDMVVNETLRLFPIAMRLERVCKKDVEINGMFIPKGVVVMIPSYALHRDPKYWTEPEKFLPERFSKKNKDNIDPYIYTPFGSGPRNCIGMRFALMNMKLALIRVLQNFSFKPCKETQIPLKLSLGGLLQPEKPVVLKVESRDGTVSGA
Compound,"activity change, negative = inhibition",Potency
OC[C@H]1O[C@@H]2O[C@H]3[C@H](O)[C@@H](O)[C@@H](O[C@H]4[C@H](O)[C@@H](O)[C@@H](O[C@H]5[C@H](O)[C@@H](O)[C@@H](O[C@H]6[C@H](O)[C@@H](O)[C@@H](O[C@H]7[C@H](O)[C@@H](O)[C@@H](O[C@H]1[C@H](O)[C@@H]2O)O[C@@H]7CO)O[C@@H]6CO)O[C@@H]5CO)O[C@@H]4CO)O[C@@H]3CO,29.1%,
C[S+](=O)([O-])Nc1ccc(-c2ccc3nc(-c4ccc(OC(F)(F)F)cc4)[nH]c3c2)cc1,16.7%,
Cc1ccc(-n2nc3c(N4CCCC(C(=O)NCc5ccccc5C)C4)nnc(C)c3c2C)cc1 (stereo not drawn),,1.69 µM (active)
CN[C@H](CC(C)C)C(=O)N[C@H]1C(=O)N[C@@H](CC(N)=O)C(=O)N[C@H]2C(=O)N[C@H]3C(=O)N[C@H](C(=O)N[C@H](C(=O)O)c4cc(O)cc(O)c4-c4cc3ccc4O)[C@H](O)c3ccc(c(Cl)c3)Oc3cc2cc(c3O[C@@H]2OC(CO)[C@@H](O)[C@H](O)[C@@H]2O[C@H]2C[C@](C)(N)[C@H](O)[C@H](C)O2)Oc2ccc(cc2Cl)[C@H]1O (stereo partly drawn),-6.63%,
CC(C)OCc1cc(CN2CCN(c3ccccc3)CC2)c(O)c2ncccc12,-14%,
CCc1ccc(CNC(=O)C2CCCN(c3nnc(C)c4c(C)n(-c5ccccc5)nc34)C2)cc1 (stereo not drawn),,1.9 µM (active)
O=C(O)CN(CC(=O)O)Cc1cc2c(-c3ccccc3C(=O)O)c3cc(CN(CC(=O)O)CC(=O)O)c(=O)cc-3oc2cc1O,34.7%,
Cc1ccc(Nc2nc3nonc3nc2Nc2cccc(C(F)(F)F)c2)cc1Cl,28%,

# Target: Cytochrome P450 2C9 (Homo sapiens) (UniProt P11712)
# Assay: Cytochrome P450 family 2 subfamily C member 9 (CYP2C9) small molecule antagonists: luciferase biochemical (cell-free) qHTS assay (AID 1645842); also: nearly all actives have a fitted effect of over 55% in size; as to activity change, negative = inhibition: % is scaled to controls: 0 for no effect and ±100 for the full control effect
# Conditions: P450-Glo CYP2C9 enzyme assay, luciferin luminescence; series mostly up to 57.4 µM; activity change, negative = inhibition: at the top concentration
# In short: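 P450-Glo CYP2C9 system: proluciferin substrate with enzyme in mix containing 0.4% BSA, 10 min at room temperature, then NADPH regeneration solution added and incubated 1 h at 37C. Detection reagent stopped reaction; luminescence read after 20 min as RLU.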
# Sequence of Cytochrome P450 2C9 (Homo sapiens) (P11712 whole entry, looked up): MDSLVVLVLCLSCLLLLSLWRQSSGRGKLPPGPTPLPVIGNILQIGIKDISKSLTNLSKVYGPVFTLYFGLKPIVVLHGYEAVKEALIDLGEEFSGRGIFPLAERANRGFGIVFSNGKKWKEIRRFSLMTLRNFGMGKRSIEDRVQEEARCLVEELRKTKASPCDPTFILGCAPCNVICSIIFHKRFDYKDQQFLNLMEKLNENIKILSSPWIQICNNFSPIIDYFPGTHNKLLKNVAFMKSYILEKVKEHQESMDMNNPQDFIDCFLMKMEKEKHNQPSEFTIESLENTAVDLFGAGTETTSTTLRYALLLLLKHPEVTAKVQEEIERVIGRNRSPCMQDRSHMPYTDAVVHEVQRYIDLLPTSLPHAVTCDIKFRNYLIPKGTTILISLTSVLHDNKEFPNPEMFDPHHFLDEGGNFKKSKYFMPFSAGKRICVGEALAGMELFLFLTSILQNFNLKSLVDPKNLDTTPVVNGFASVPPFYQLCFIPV
Compound,"activity change, negative = inhibition",Potency
OC[C@H]1O[C@@H]2O[C@H]3[C@H](O)[C@@H](O)[C@@H](O[C@H]4[C@H](O)[C@@H](O)[C@@H](O[C@H]5[C@H](O)[C@@H](O)[C@@H](O[C@H]6[C@H](O)[C@@H](O)[C@@H](O[C@H]7[C@H](O)[C@@H](O)[C@@H](O[C@H]1[C@H](O)[C@@H]2O)O[C@@H]7CO)O[C@@H]6CO)O[C@@H]5CO)O[C@@H]4CO)O[C@@H]3CO,3.43%,
CCOCCCNC(=O)C(=O)Nc1c2c(nn1-c1ccc(OC)cc1)CSC2,,10.7 µM (active)
Cc1ccc(-n2nc3c(N4CCCC(C(=O)NCc5ccccc5C)C4)nnc(C)c3c2C)cc1 (stereo not drawn),,2.68 µM (active)
CCc1ccc(CNC(=O)C2CCCN(c3nnc(C)c4c(C)n(-c5ccccc5)nc34)C2)cc1 (stereo not drawn),,8.49 µM (active)
O=C(O)CN(CC(=O)O)Cc1cc2c(-c3ccccc3C(=O)O)c3cc(CN(CC(=O)O)CC(=O)O)c(=O)cc-3oc2cc1O,9.11%,
Cc1ccc(Nc2nc3nonc3nc2Nc2cccc(C(F)(F)F)c2)cc1Cl,,5.35 µM (active)
